# Measured values from PubChem BioAssay (Tox21).
# A number with no mark means an inactive call. Results filed as inconclusive are left out. A call without a number means that no potency is given here. Active and inactive are the calls of the source. Unless noted, calls follow the shape of the dose curve; as a rule, active = well fitted curve in the direction sought with a large enough effect in the repeat runs; inconclusive = weak or mixed curves; inactive = no such curve, though single readings can be large; an effect the other way counts as inactive or inconclusive.
# Assays:
# [1] = molecular target: Glucocorticoid receptor (Homo sapiens) (UniProt P04150); experiment: qHTS assay to identify small molecule antagonists of the glucocorticoid receptor (GR) signaling pathway (AID 720692; active = well fitted inhibition curve with a large enough effect in the signal ratio in the repeat runs, not every such curve was filed as active; the % refers to the signal ratio; also: potency is read from the fitted curve at half-maximal effect)
# Sequence of Glucocorticoid receptor (Homo sapiens) (P04150 whole entry, looked up): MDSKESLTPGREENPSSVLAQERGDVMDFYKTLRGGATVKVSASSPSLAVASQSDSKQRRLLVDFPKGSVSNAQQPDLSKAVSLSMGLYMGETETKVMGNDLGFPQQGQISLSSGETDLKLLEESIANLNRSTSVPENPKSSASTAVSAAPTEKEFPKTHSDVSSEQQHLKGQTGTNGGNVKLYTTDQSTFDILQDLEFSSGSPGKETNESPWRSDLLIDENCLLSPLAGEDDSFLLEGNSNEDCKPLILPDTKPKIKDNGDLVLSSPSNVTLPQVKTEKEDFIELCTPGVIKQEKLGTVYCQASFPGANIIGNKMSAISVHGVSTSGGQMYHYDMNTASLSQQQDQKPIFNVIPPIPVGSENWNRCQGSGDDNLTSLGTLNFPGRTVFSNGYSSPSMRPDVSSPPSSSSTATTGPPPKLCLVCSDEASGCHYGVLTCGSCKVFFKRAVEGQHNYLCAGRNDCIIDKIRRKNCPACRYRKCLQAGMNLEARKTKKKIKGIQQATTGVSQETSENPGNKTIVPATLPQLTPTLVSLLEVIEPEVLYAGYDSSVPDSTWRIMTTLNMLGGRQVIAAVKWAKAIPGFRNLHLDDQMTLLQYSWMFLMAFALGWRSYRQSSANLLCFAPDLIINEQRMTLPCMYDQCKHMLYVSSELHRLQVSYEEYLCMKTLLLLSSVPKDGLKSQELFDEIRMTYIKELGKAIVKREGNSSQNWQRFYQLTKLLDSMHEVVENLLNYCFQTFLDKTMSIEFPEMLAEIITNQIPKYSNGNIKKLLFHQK
# How it was run: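 Read-out: beta-lactamase FRET substrate fluorescence, 2 h at room temperature, in HeLa cells stably carrying a GRE-driven bla reporter. Compounds were co-incubated with 5 nM dexamethasone agonist (final) for 18 h at 37 C.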
# [2] = molecular target: Estrogen receptor (Homo sapiens) (UniProt P03372); experiment: qHTS assay to identify small molecule antagonists of the estrogen receptor alpha (ER-alpha) signaling pathway (AID 743069; active = well fitted curve in the direction sought with a large enough effect in the signal ratio in the repeat runs, not every such curve was filed as active; the % refers to the signal ratio)
# Sequence of Estrogen receptor (Homo sapiens) (P03372 whole entry, looked up): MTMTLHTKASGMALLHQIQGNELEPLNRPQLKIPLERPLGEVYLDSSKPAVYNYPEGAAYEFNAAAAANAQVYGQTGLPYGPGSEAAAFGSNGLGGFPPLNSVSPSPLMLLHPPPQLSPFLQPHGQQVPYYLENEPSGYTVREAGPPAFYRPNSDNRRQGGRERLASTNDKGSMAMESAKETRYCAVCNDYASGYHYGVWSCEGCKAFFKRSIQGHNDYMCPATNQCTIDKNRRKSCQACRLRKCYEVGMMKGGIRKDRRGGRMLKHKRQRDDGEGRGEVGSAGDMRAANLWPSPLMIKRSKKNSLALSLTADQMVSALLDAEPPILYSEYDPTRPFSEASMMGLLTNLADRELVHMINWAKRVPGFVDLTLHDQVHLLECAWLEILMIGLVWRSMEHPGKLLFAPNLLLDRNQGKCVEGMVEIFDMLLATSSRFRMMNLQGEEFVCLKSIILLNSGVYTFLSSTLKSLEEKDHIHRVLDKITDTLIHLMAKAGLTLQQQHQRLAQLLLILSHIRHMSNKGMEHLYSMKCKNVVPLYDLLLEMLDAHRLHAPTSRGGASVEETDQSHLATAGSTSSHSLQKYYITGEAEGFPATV
# How it was run: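 In this cell-based reporter format, GripTite HEK293 cells harbouring ER-alpha-UAS-bla were grown overnight with 2% charcoal-stripped FBS, dosed with DMSO-dissolved compounds, then challenged with 17beta-estradiol. After 18 hr at 37C, beta-lactamase activity was detected by FRET fluorescence.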
# [3] = molecular target: Peroxisome proliferator-activated receptor gamma (Homo sapiens) (UniProt P37231); experiment: qHTS assay to identify small molecule agonists of the peroxisome proliferator-activated receptor gamma (PPARg) signaling pathway (AID 743094; active = well fitted activation curve with a large enough effect in the signal ratio in the repeat runs, not every such curve was filed as active; the % refers to the signal ratio)
# Sequence of Peroxisome proliferator-activated receptor gamma (Homo sapiens) (P37231 whole entry, looked up): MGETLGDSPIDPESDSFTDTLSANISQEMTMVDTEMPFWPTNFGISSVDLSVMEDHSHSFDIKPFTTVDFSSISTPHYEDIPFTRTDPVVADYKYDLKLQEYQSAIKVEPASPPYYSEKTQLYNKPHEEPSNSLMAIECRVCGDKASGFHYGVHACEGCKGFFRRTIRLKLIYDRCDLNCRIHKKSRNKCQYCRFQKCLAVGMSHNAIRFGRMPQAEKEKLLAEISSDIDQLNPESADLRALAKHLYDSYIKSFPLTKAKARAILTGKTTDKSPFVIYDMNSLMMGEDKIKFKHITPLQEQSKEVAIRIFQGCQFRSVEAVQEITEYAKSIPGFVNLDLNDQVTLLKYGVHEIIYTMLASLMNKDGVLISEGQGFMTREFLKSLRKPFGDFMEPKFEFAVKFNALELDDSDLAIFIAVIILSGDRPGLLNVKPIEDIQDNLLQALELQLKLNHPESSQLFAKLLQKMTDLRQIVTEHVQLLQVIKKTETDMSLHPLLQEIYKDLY
# How it was run: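 HEK293H PPARg-bla cells, 5 h settle at 37C/5% CO2; compound (DMSO) 17 h, 37C; B/G FRET substrate 1 h RT; fluorescence intensity read-out. qHTS format.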
# [4] = molecular target: Nuclear receptor subfamily 1 group I member 2 (Homo sapiens) (UniProt O75469); experiment: CYP3A4 induction through human pregnane X receptor (PXR) by small molecules, qHTS assay (AID 1346984); also: nearly all actives have a fitted effect of over 40% in size
# How it was run: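 HepG2-derived DPX-2 line carrying PXR plus a CYP3A4-promoter luciferase reporter; cells plated 5 hr, compound-exposed 24 hr at 37C. CYP3A4 activity probed with 3uM (final) Luciferin-IPA for 3hr, then luciferase read after One-Glo.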
# [5] = molecular target: Nuclear receptor subfamily 1 group I member 2 (Homo sapiens) (UniProt O75469); experiment: Human pregnane X receptor (PXR) activation by small molecules, qHTS assay (AID 1346985); also: nearly all actives have a fitted effect of over 40% in size
# How it was run: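 DPX-2 cells (HepG2 co-transfected with a PXR response element and a CYP3A4-promoter luciferase construct) were seeded at 2,000 per well, rested 5 hr at 37C, then exposed to DMSO-dissolved compounds for 24 hr. Activation was read as luciferase luminescence.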
# [6] = qHTS assay for identifying genotoxic compounds that show differential cytotoxicity against isogenic chicken DT40 cell lines with known DNA damage response pathways - Rev3 mutant cell line (AID 743014); also: nearly all actives have a fitted effect of over 55% in size; also: potency is read from the fitted curve at half-maximal effect
# [7] = molecular target: Nuclear receptor subfamily 1 group I member 2 (Rattus norvegicus) (UniProt Q9R1A7); experiment: Rat pregnane X receptor (rPXR) activation by small molecules, qHTS assay (AID 1346983); conditions: rPXR luciferase reporter cells, One-Glo luminescence, 24 h; max activation: active compounds read high; also: nearly all actives have a fitted effect of over 20% in size
# Sequence of Nuclear receptor subfamily 1 group I member 2 (Rattus norvegicus) (Q9R1A7 whole entry, looked up): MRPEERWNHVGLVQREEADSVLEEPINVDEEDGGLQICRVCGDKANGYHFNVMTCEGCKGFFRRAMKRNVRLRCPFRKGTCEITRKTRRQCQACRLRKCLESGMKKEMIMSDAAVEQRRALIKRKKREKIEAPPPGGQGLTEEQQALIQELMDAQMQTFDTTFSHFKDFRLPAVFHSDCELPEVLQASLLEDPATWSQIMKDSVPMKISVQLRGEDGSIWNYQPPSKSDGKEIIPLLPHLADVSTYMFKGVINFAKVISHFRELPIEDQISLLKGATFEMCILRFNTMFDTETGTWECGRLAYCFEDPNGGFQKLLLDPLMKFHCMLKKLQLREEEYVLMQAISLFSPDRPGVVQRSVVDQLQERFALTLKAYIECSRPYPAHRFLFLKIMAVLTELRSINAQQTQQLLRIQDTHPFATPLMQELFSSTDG
# How it was run: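 Cell-based rPXR activation assay: rPXR cells, 2,000 per well, rested 5hr at 37 C, then exposed to compounds in DMSO for 24 hr at 37 C. Luciferase activity read by One-Glo luminescence after 30 min at room temperature.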
# [8] = Caspase-3/7 induction in HepG2 cells by small molecules, qHTS assay (AID 1346978); also: nearly all actives have a fitted effect of over 15% in size
# How it was run: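 Wild-type HepG2 cells, 2,000/well, settled 5 hr at 37 C and 5% CO2, then compound-treated for 17 hr; caspase-3/7 activity read by luminescent Caspase-Glo 3/7 after 30 min at room temperature.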
# [9] = molecular target: Acetylcholinesterase (Homo sapiens) (UniProt P22303); experiment: Acetylcholinesterase (AChE) small molecule antagonists: enzyme-based qHTS assay with human liver microsomes (AID 1347399; calls by dose curve; also: nearly all actives have a fitted effect of over 60% in size); conditions: Potency: qHTS inhibition; outcome: qHTS inhibition
# Sequence of Acetylcholinesterase (Homo sapiens) (P22303 whole entry, looked up): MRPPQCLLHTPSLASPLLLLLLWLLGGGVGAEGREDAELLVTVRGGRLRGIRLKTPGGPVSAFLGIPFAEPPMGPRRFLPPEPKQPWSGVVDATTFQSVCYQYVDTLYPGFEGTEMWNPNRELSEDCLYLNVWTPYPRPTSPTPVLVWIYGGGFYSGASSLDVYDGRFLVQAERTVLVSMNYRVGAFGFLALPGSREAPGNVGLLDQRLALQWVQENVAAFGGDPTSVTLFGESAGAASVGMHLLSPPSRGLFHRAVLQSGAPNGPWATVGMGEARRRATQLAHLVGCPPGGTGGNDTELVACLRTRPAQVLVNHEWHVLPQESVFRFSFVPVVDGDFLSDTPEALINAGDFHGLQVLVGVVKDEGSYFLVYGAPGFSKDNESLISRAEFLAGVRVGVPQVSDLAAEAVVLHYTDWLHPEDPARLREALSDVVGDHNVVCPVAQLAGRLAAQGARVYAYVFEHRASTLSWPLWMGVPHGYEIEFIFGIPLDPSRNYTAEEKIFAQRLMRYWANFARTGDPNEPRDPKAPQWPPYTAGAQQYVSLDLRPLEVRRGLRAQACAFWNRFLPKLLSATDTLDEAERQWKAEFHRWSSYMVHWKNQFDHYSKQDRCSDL
# How it was run: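 Recombinant human AChE (50 mU/mL in the enzyme mix) and human liver microsomes (0.25 mg/mL final) were preincubated with compound and NADPH (0.25 mg/mL final) for 30 min at 37 C. Acetylthiocholine/DTNB was then added; thiocholine was read colorimetrically after 10 min at room temperature.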
# [10] = qHTS assay for small molecule activators of the heat shock response signaling pathway (AID 743210; active = well fitted activation curve with a large enough effect in the signal ratio in the repeat runs, with a control signal flat, not every such curve was filed as active; the % refers to the signal ratio;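 also: HeLa cells with beta-lactamase reporter driven by heat shock elements; series mostly up to about 63 µM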)
# How it was run: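 Following overnight attachment, HSE-bla HeLa cells received test compounds for 5 h at 37 C; beta-lactamase activity was then detected via FRET substrate fluorescence.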
# [11] = molecular target: Peroxisome proliferator-activated receptor delta (Homo sapiens) (UniProt Q03181); experiment: qHTS assay to identify small molecule agonists of the peroxisome proliferator-activated receptor delta (PPARd) signaling pathway (AID 743212; calls by dose curve)
# Sequence of Peroxisome proliferator-activated receptor delta (Homo sapiens) (Q03181 whole entry, looked up): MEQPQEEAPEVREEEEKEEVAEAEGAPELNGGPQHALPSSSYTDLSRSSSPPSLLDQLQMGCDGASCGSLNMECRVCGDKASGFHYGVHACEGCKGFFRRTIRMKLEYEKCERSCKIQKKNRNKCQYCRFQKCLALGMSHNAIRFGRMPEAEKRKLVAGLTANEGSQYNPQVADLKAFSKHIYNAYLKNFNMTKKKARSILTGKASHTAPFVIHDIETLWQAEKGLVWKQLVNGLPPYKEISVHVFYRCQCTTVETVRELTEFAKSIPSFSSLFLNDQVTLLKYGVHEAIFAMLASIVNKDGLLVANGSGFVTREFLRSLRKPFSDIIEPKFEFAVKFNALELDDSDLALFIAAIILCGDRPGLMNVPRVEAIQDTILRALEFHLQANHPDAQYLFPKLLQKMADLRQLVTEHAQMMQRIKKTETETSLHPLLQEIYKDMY
# How it was run: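 Tox21 library screened in GeneBLAzer PPARd UAS-bla HEK293H cells. After compound treatment at 37 C, a FRET-based beta-lactamase substrate was applied for 2 h and fluorescence recorded.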
# [12] = molecular target: Androgen receptor (Homo sapiens) (UniProt P10275); experiment: qHTS assay to identify small molecule antagonists of the androgen receptor (AR) signaling pathway (AID 743035; active = well fitted inhibition curve with a large enough effect in the signal ratio in the repeat runs, not every such curve was filed as active; the % refers to the signal ratio; also: potency is read from the fitted curve at half-maximal effect)
# Sequence of Androgen receptor (Homo sapiens) (P10275 whole entry, looked up): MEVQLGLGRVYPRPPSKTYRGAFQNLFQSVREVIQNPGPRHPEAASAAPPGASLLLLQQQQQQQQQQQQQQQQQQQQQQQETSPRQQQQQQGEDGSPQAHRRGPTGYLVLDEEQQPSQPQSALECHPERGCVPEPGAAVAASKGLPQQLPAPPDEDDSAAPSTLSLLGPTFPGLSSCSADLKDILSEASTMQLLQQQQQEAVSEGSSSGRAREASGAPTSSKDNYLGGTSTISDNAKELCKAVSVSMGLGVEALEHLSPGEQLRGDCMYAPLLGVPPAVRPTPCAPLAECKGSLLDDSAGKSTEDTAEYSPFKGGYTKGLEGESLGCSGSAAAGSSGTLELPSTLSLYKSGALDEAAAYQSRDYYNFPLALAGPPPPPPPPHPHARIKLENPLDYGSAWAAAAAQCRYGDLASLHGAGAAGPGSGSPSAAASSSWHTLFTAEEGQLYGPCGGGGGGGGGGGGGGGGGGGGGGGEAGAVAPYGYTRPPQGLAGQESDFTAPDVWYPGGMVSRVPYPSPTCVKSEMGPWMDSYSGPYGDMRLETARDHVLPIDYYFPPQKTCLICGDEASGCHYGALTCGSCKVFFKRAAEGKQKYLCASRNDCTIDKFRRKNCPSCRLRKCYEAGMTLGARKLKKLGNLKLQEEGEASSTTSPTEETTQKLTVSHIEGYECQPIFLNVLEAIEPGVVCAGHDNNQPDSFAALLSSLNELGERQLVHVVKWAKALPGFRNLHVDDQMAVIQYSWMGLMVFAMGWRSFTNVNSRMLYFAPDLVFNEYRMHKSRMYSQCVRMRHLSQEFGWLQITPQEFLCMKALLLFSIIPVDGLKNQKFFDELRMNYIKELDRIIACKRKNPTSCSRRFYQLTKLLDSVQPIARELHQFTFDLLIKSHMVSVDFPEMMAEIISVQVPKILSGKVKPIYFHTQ
# How it was run: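 AR-bla HEK293 reporter cells; 4 h settle at 37C/5% CO2; compound + R1881 agonist, 16 h at 37C; LiveBLAzer B/G FRET substrate 2 h RT; fluorescence intensity read. qHTS format.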
# [13] = molecular target: Androgen receptor (Homo sapiens) (UniProt P10275); experiment: qHTS assay to identify small molecule agonists of the androgen receptor (AR) signaling pathway using the MDA cell line (AID 743040; also: nearly all actives have a fitted effect of over 20% in size)
# How it was run: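 Testing was done with the MDA-kb2 AR-luc line, a human breast carcinoma stably transfected with MMTV-luciferase containing AR and GR response elements. Cells were exposed 16 h at 37C before ONE-Glo luminescence detection.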
# [14] = molecular target: Androgen receptor (Homo sapiens) (UniProt P10275); experiment: qHTS assay to identify small molecule antagonists of the androgen receptor (AR) signaling pathway using the MDA cell line (AID 743042; also: nearly all actives have a fitted effect of over 55% in size; also: potency is read from the fitted curve at half-maximal effect)
# How it was run: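 MDA-kb2 breast carcinoma cells carrying MMTV-luciferase (AR/GR responsive) were co-treated with compounds and the agonist R1881 for 16 h at 37C. Inhibition read as ONE-Glo luminescence; CellTiter-Fluor fluorescence measured in parallel for cytotoxicity.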
# [15] = molecular target: Androgen receptor (Homo sapiens) (UniProt P10275); experiment: qHTS assay to identify small molecule agonists of the androgen receptor (AR) signaling pathway (AID 743036; active = well fitted activation curve with a large enough effect in the signal ratio in the repeat runs, with a control signal flat, not every such curve was filed as active; the % refers to the signal ratio)
# How it was run: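 Quantitative HTS of the Tox21 10K library in HEK293 cells bearing a stably integrated UAS-controlled beta-lactamase reporter. Compound exposure lasted 16 h at 37C. Reporter activity was detected by FRET substrate fluorescence after 2 h at room temperature.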
smiles,measurement,setting,value
CCc1cc(OC)c(C[C@@H](C)N)cc1OC,Potency,[1],inactive
CN[C@]1(c2ccccc2Cl)CCCCC1=O,Potency,[1],inactive
same,Potency,[2],inactive
same,Potency,[3],inactive
O=C(NC(=O)c1c(F)cccc1F)Nc1ccc(Cl)c(Oc2ncc(C(F)(F)F)cc2Cl)c1,Potency,[4],inactive
same,Potency,[5],inactive
CC(C)=CCN1CC[C@]2(C)c3cc(O)ccc3C[C@H]1[C@H]2C,Potency,[6],27.3 µM (active)
same,Potency,[2],inactive
same,Potency,[3],inactive
CC(C)[C@@]1(NC(=O)[C@@H]2C[C@@H]3c4cccc5[nH]cc(c45)C[C@H]3N(C)C2)O[C@@]2(O)[C@@H]3CCCN3C(=O)[C@H](Cc3ccccc3)N2C1=O,Potency,[1],inactive
same,max activation,[7],-8.17%
CNC(=O)Oc1ccc2c(c1)[C@]1(C)CCN(C)[C@@H]1N2C,Potency,[8],inactive
Cc1c(N)cccc1N,Potency,[8],inactive
same,Potency,[9],inactive
COc1ccc(C)cc1N,Potency,[8],inactive
same,Potency,[9],inactive
CN1[C@@H]2CC[C@H]1CC(OC1c3ccccc3CCc3ccccc31)C2 (stereo not given in full),Potency,[1],inactive
same,Potency,[6],10.1 µM (active)
same,Potency,[2],inactive
same,Potency,[3],inactive
same,max activation,[7],-2.13%
same,Potency,[4],inactive
same,Potency,[5],inactive
Brc1ccc(Oc2ccc(Br)cc2)cc1,Potency,[10],inactive
same,Potency,[8],inactive
same,Potency,[9],inactive
Cc1ccc(C)cc1,Potency,[8],inactive
same,Potency,[9],inactive
COc1cc([C@@H]2c3cc4c(cc3[C@H](O)[C@H]3COC(=O)[C@H]23)OCO4)cc(OC)c1OC,Potency,[8],inactive
same,Potency,[9],inactive
CCOC(=O)C1(c2ccccc2)CCCN(C)CC1 (stereo not given),Potency,[1],inactive
same,Potency,[6],inactive
same,Potency,[3],inactive
C=CCOc1c(Br)cc(C(C)(C)c2cc(Br)c(OCC=C)c(Br)c2)cc1Br,Potency,[1],inactive
same,outcome,[11],inactive
same,Potency,[8],inactive
same,Potency,[9],inactive
O=C(Cl)c1cccc(C(=O)Cl)c1,Potency,[8],inactive
same,Potency,[9],inactive
CCN(CC)/[N+]([O-])=N/O,Potency,[1],inactive
CCCCCc1cc(O)c2c(c1)OC(C)(C)c1ccc(C)cc1-2,Potency,[6],11.9 µM (active)
same,Potency,[12],16.9 µM (active)
same,Potency,[13],inactive
COc1ccc(OC)c(C[C@H](C)N)c1,Potency,[6],inactive
Clc1ccc(Cl)c(Cl)c1Cl,Potency,[8],inactive
same,Potency,[9],inactive
CO[C@H]1[C@@H](O)C[C@H](O[C@H]2[C@@H](O)C[C@H](O[C@H]3[C@@H](O)C[C@H](O[C@H]4CC[C@@]5(C)[C@H](CC[C@@H]6[C@@H]5C[C@@H](O)[C@]5(C)[C@@H](C7=CC(=O)OC7)CC[C@]65O)C4)O[C@@H]3C)O[C@@H]2C)O[C@@H]1C,Potency,[6],0.668 µM (active)
same,Potency,[12],0.338 µM (active)
same,Potency,[14],1.68 µM (active)
same,max activation,[7],-4.43%
same,Potency,[4],inactive
same,Potency,[5],inactive
COc1cc(C[C@H](C)N)c(OC)cc1C,Potency,[1],inactive
same,Potency,[3],inactive
Cc1nnc2n1-c1sc(Br)cc1C(c1ccccc1Cl)=NC2,Potency,[1],10.7 µM (active)
same,Potency,[6],inactive
same,Potency,[12],8.49 µM (active)
same,Potency,[15],inactive
same,Potency,[13],inactive
same,Potency,[14],inactive
same,Potency,[3],inactive
Clc1cc(Cl)c(-c2c(Cl)c(Cl)cc(Cl)c2Cl)cc1Cl,Potency,[8],inactive
same,Potency,[9],inactive
Clc1cc(Cl)c(Cl)cc1Cl,Potency,[8],inactive
same,Potency,[9],inactive
